# Source: PubChem BioAssay AID686979 (National Center for Advancing Translational Sciences (NCATS), 2013)
# Screen size: about 420,000 compounds; about 50,000 (12%) were called active. Not shown: some 26% with an inconclusive outcome. What follows is part of a selection rich in actives, with near analogues and random picks from the rest. Values without a mark were called inactive. Calls come from the whole dose curve; as a rule, active = well fitted inhibition curve with a large enough effect; inconclusive = small, poorly fitted or top-dose-only effect; inactive = flat fitted curve, though single readings scatter.
# Assay: qHTS for Inhibitors of human tyrosyl-DNA phosphodiesterase 1 (TDP1): qHTS in cells in presence of CPT; note: nearly all actives have a fitted effect of over 55% in size
# Conditions: chicken DT40 Tdp1-/-;hTDP1 cells + 20 nM CPT, ATP luminescence, 48 h; series mostly up to 46.2 µM; activity change, negative = growth inhibition: at the top concentration
# Procedure, shortened: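 Chicken DT40 Tdp1-/- cells complemented with human TDP1, 400 cells/well, exposed to compounds plus 20 nM camptothecin for at least 48 h at 37 C; viability read as ATP content by CellTiter-Glo luminescence.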
# % is set by controls: 0 for no effect and ±100 for the full control effect; potency is the fitted concentration of half-maximal effect.
Compound,"activity change, negative = growth inhibition",Potency
CCN=c1sc(C(=O)Nc2ccccc2)c(C)n1CC,2.49%,
COc1cc(C(CC(=O)NCCC(C)C)N2Cc3ccccc3C2=O)cc(OC)c1OC (stereo not drawn),-7.29%,
COc1ccc(NC(=O)CCC(=O)Nc2cc(OC)c(NC(=O)c3ccco3)cc2OC)c(OC)c1,-26.9%,
CC1CCN(C(=O)Cn2cc(C(=O)c3ccco3)c3ccccc32)CC1,-12.7%,
COc1cc(/C=N/Nc2nc3ccccc3s2)ccc1O,,1.46 µM (active)
COc1ccc2c(c1)CCc1c(C(=O)Nc3c(C)n(C)n(-c4ccccc4)c3=O)noc1-2,-5.03%,
COCc1nnc(NC(=O)c2ccc3c(c2)OCO3)s1,2.7%,
CC1CCCN(S(=O)(=O)c2ccc(-c3ccc(=O)[nH]n3)o2)C1 (stereo not drawn),-5.64%,
CC(C)Nc1nnc(SCC(=O)/C=C2\N(C)c3ccccc3C2(C)C)s1,,16.4 µM (active)
O=c1[nH]c(N2CCOCC2)nc2ccccc12,-13%,
Cc1cc(NC(=O)/C=C/C(=O)N(c2ccccc2C)C(C(=O)NC2CCCC2)c2ccc(F)cc2)no1 (stereo not drawn),,20.6 µM (active)
CSc1ncccc1C(=O)NCc1ccccc1Cl,11.7%,
Cc1ccc(C)c(S(=O)(=O)N2CC(=O)Nc3ccccc32)c1,-7.38%,
COCCNc1ncnc2c1ncn2[C@H]1CN(Cc2ccc(OC)cc2)C[C@@H](CO)O1,0.682%,
CC(=O)c1cccc(NC(=O)N2CCCC2C(=O)NCCc2ccccc2)c1 (stereo not drawn),-21%,
COc1ccc(C)cc1-n1nnnc1SCc1nc2ccccc2c(=O)[nH]1,,13 µM (active)
C=CC1C(OC2OC(CO)C(O)C(O)C2O)OC=C(C(=O)OC)C1CC1CC(=O)CC(CC(=O)CCc2ccc(O)cc2)O1 (stereo not drawn),-3.31%,
Cc1sc2nc(COC(=O)C(NC(=O)c3ccc(Cl)cc3Cl)C(C)C)[nH]c(=O)c2c1C (stereo not drawn),-20.6%,
COc1ccc(-c2cc(-c3ccc(F)cc3)nc3c2COc2ccccc2-3)cc1,-25.9%,
Cc1ccc(C(=O)NNC(=O)c2ccc3c(c2)OCCO3)cc1,0.534%,
CC(=O)C1C(c2ccc(Cl)cc2)c2c(n[nH]c2C)CC1(C)O (stereo not drawn),-7.41%,
COc1ccc(CCNS(=O)(=O)c2cccc3cccnc23)cc1OC,-2.46%,
O=C(COc1ccc(F)cc1)N(CC1=CCS(=O)(=O)C1)c1ccccc1,-20.9%,
O=C(Cc1ccccc1)NNS(=O)(=O)c1ccc([N+](=O)[O-])cc1,-20.3%,

Compound,"activity change, negative = growth inhibition",Potency
CCc1nnc(NC(=O)CCCSc2nc3ccccc3[nH]2)s1,10.8%,
Cc1onc(-c2ccccc2)c1C(=O)N1CCN(S(=O)(=O)c2ccccc2C(F)(F)F)CC1,-3.88%,
COc1cc(NC(=O)CN(C)S(=O)(=O)c2ccc3nc(C)sc3c2)cc(OC)c1,4.15%,
Cc1ccc2oc(=O)c3cnn(CC(=O)N4CCN(c5ccccn5)CC4)c3c2c1,-12.3%,
COc1cccc(NC(=O)Cn2c3ccc(F)cc3c3nc4n(c(=O)c32)CCS4)c1,-6.67%,
Cc1ccc2nc(C)c3c(c2c1)N(c1ccccc1)CC3,,11.6 µM (active)
CCc1cccc(CC)c1NC(=O)COc1ccccc1C(=O)c1cc(C#N)c(=O)n(C2CCCCC2)c1,,18.4 µM (active)
COc1ccc(N=Nc2c(-c3ccc(OC)cc3)[nH]oc2=O)cc1,-11.3%,
CN(c1ccc(OCC(=O)O)cc1)S(=O)(=O)c1ccc2ccccc2c1,-4.79%,
Cc1ccc(NC(=O)CC2S/C(=N/N=C3\CCCc4ccccc43)NC2=O)cc1 (stereo not drawn),-0.71%,
N#Cc1ccc(C(C(=O)NCc2ccccc2)n2c(=O)c(-c3ccco3)nc3ccccc32)cc1 (stereo not drawn),,20.6 µM (active)
c1ccc(-c2noc(-c3cccs3)n2)nc1,,8.2 µM (active)
CCOC(=O)C(NC(=O)CC(C)C)(Nc1sc2c(c1C(N)=O)CCCC2)C(F)(F)F (stereo not drawn),-15%,
Cc1ccnc(SCC(=O)Nc2cccc(S(=O)(=O)N3CCOCC3)c2)n1,-17.4%,
O=C(c1cc(-c2ccc(O)cc2)on1)N1CCCc2ccccc21,-19.2%,
COCC(C)n1c(SCc2ccc(C(=O)OC)o2)nc2ccccc2c1=O (stereo not drawn),,7.31 µM (active)
N#Cc1nc(COc2ccc(-c3ccccc3)cc2)oc1NCc1cccnc1,,6.51 µM (active)
NS(=O)(=O)c1ccc(CCNC(=O)COC(=O)COc2cccc(C(F)(F)F)c2)cc1,4.49%,
CCOc1cc(S(=O)(=O)NCc2ccc3c(c2)OCO3)ccc1F,-15%,
COc1ccc(-c2csc(NC(=O)c3ccc(N4C(=O)CCC4=O)cc3)n2)cc1OC,-0.306%,
O=C(c1cccc(Cl)c1)N1CCN(Cc2ccccc2)CC1,-11.1%,
COc1ccc(CCC(C)N2CCc3ccccc3C2)cc1 (stereo not drawn),-12.5%,
CS(=O)(=O)c1ccc2nc(NC(=O)C3C4C=CC(C4)C3C(=O)O)sc2c1 (stereo not drawn),-6.9%,
O=Cc1c(NCCc2cccc(F)c2)c2ccccc2[nH]c1=O,1.42%,
